# Activity calls are given as the source filed them. The call rests on the fitted dose curve; in most records, active means well fitted activation curve with a large enough effect; inactive means flat fitted curve, though single readings scatter.
# Experiment: Confirmation Concentration-Response Assay for Epigenetic Modulators
# Conditions: murine C127i cells, silenced GFP reporter derepression, imaging
# From the text: NIH Molecular Libraries Screening Centers Network [MLSCN] NIH Chemical Genomics Center [NCGC] MLSCN Grant: 1 X01 MH079860-01 Assay Provider: Elisabeth D. Martinez, University of Texas SW Medical Center NCGC Assay Overview: The Locus Derepression assay detects the derepression of a GFP reporter that is stably integrated in a region of the genome of murine c127i mammary cells that is presumably silenced. GFP transcription in this construct is controlled by a CMV promoter, which normally is strong and constitutively active. However, this line was selected for lack of constitutive expression of the GFP protein. GFP production can be induced by incubating the cells with histone deacetylase or DNA methyltransferase inhibitors. Compounds that cause derepression of the locus to express GFP are identified by enumerating GFP positive cells using a laser-scanning microplate cytometer.
# NCGC Assay Protocol Summary: Two hundred and fifty cells in 5 uL per well were dispensed into black, clear-bottom 1536-well plates. Twenty-three nL compound was transferred to the assay plate and cells were incubated 30 hours at 37 C. […]
compound,measurement,value
CN1CSC(=S)N(C)C1,Potency,7.95 µM (active)
